According to PubChem BioAssay (NCATS):
Records with an inconclusive call do not appear. Where a call stands in place of a potency, no number is given. Unmarked numbers belong to inactive results. The source made the active and inactive calls. Calls come from the whole dose curve; as a rule, active = well fitted cell-killing curve with a large enough effect; inconclusive = small, poorly fitted or top-dose-only effect, or effect the other way; inactive = flat fitted curve, though single readings scatter.

tested on: CASKI; assay: Primary qHTS to identify gynecologic anti-cancer compounds using libraries of approved drugs and bioactive compounds (AID 1345084); conditions: Gynecologic cancer cell panel viability, ATPlite luminescence, 48 h; series mostly up to 57.5 µM; note: nearly all actives have a fitted effect of over 55% in size
Method in brief: (§1)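 In this quantitative HTS, cell killing is estimated from loss of ATP-dependent luciferase light. Cells see five compound concentrations over a 48 h exposure.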

| Structure (SMILES) | Potency | activity change, negative = cytotoxicity |
| --- | --- | --- |
| C[C@@H](C1=C(CCN(C)C)Cc2ccccc21)c1ccccn1 | inactive | – |
| O=C1OC2(c3ccccc31)c1cc(I)c(O)c(I)c1Oc1c2cc(I)c(O)c1I | inactive | – |
| CCOCCn1c(C2CCN(CCc3ccc(C(C)(C)C(=O)O)cc3)CC2)nc2ccccc21 | inactive | – |
| O=C(Oc1ccccc1)c1cccc(C(=O)Oc2ccccc2)c1 | inactive | – |
| CCc1cc2cc(OC)c(OC)cc2c(Cc2ccccc2)n1 | inactive | – |
| CCOc1ncc(F)c(=O)[nH]1 | inactive | – |
| COCCOCC(OC)OC | inactive | – |
| O=C(O)c1ccc(OCCN2CCCCC2)cc1 | inactive | – |
| Oc1ccccc1 | inactive | – |
| O=C(OCCN1CCOCC1)c1cccnc1Nc1cccc(C(F)(F)F)c1 | inactive | – |
| O=C(O)c1ccccc1Nc1cc(Cl)ccc1C(=O)O | inactive | – |
| COc1ccc2cc(C=O)ccc2c1 | inactive | – |
| COc1ccc2c(c1)c(CC(=O)OC/C=C(\C)CC/C=C(\C)CCC=C(C)C)c(C)n2C(=O)c1ccc(Cl)cc1 | inactive | – |
| O=C(O)[C@@H](O)[C@H](O)[C@H](O)[C@@H](O)C(=O)O | inactive | – |
| CNC(=O)c1c(I)c(NC(C)=O)c(I)c(C(=O)O)c1I | inactive | – |
| NCC[C@H](O)C(=O)N[C@@H]1C[C@H](N)[C@@H](O[C@H]2O[C@H](CN)[C@@H](O)[C@H](O)[C@@H]2O)[C@H](O)[C@@H]1O[C@H]1O[C@H](CO)[C@@H](O)[C@H](N)[C@@H]1O | – | 11.8% [at 0.462 µM] |
| O=C1Cc2cc(Cl)ccc2N1 | inactive | – |
| CN(C)CCOC1=Cc2ccccc2Sc2ccc(Cl)cc21 | inactive | – |
| CCCCC(CC)CNC(=O)CC(C)OC(=O)CCC(=O)O (configuration not stated) | inactive | – |

| Structure (SMILES) | Potency | activity change, negative = cytotoxicity |
| --- | --- | --- |
| C[C@@H]1CCC[C@H](C)N1CCCC(O)(c1ccccc1)c1ccccn1 (some centres not stated) | inactive | – |
| O=C1CCCc2c(O)cccc21 | inactive | – |
| C=CCOc1cc(Cl)ccc1C(=O)NCCN(CC)CC | inactive | – |
| Cc1onc(-c2ccccc2)c1C(=O)Cl | inactive | – |
| CCCCCCOC(=O)NC(=N)c1ccc(NCc2nc3cc(C(=O)N(CCC(=O)OCC)c4ccccn4)ccc3n2C)cc1 | inactive | – |
| CCN1CCN(C(=O)N[C@@H](C(=O)N[C@@H]2C(=O)N3[C@@H]2SC(C)(C)[C@H]3C(=O)O)c2ccccc2)C(=O)C1=O | inactive | – |
| Nc1nc2ccccc2n1Cc1ccc(F)cc1 | inactive | – |
| CCOC(=O)c1cc(=O)c2c(OCC(COc3cccc4oc(C(=O)OCC)cc(=O)c34)OC(=O)[C@@H](N)CCCCN)cccc2o1 | inactive | – |
| CC(C)C(=O)Nc1cccc(C(F)(F)F)c1 | inactive | – |
| CCCCN(CCN(CCCC)C(=O)N1CCOCC1)C(=O)N1CCOCC1 | inactive | – |
| CC(Oc1c(Cl)cccc1Cl)C1=NCCN1 (configuration not stated) | inactive | – |
| CC(=O)OC/C=C(C)/C=C/C=C(C)/C=C/C1=C(C)CCCC1(C)C | inactive | – |
| CC(C)(C)CC(=O)OCC(=O)[C@@]1(O)CC[C@H]2[C@@H]3CCC4=CC(=O)C=C[C@]4(C)[C@H]3[C@@H](O)C[C@@]21C | inactive | – |
| Cc1ccc(/C=N/n2c(-c3ccccc3)csc2=S)cc1 | inactive | – |
| CO[C@@H]1[C@@H](O[C@@H]2O[C@H](C)[C@@H](O[C@H]3C[C@@](C)(O)[C@@H](O)[C@H](C)O3)[C@H](N(C)C)[C@H]2O)[C@@H](CC=O)C[C@@H](C)[C@@H](O[C@@H]2CC[C@H](N(C)C)[C@@H](C)O2)/C=C/C=C/C[C@@H](C)OC(=O)C[C@H]1OC(C)=O | inactive | – |
| N#CSCC(=O)O | inactive | – |
| Cc1ccc(CCn2c3c(c4cc(Cl)ccc42)CN(C)CC3)cn1 | inactive | – |
| CO/N=C(/C(=O)N[C@@H]1C(=O)N2C(C(=O)OCOC(=O)C(C)(C)C)=C(C)CS[C@H]12)c1csc(N)n1 | inactive | – |
| CC(C)Cc1ccc(C(C)C(=O)OCc2ccccn2)cc1 (configuration not stated) | inactive | – |

tested on: Es-2; assay: as above; conditions: Gynecologic cancer cell panel viability, ATPlite luminescence, 48 h; series mostly up to 57.5 µM
Method in brief: as §1

| Structure (SMILES) | Potency | activity change, negative = cytotoxicity |
| --- | --- | --- |
| C[C@@H](C1=C(CCN(C)C)Cc2ccccc21)c1ccccn1 | inactive | – |
| O=C1OC2(c3ccccc31)c1cc(I)c(O)c(I)c1Oc1c2cc(I)c(O)c1I | inactive | – |
| CCOCCn1c(C2CCN(CCc3ccc(C(C)(C)C(=O)O)cc3)CC2)nc2ccccc21 | inactive | – |
| O=C(Oc1ccccc1)c1cccc(C(=O)Oc2ccccc2)c1 | inactive | – |
| CCc1cc2cc(OC)c(OC)cc2c(Cc2ccccc2)n1 | inactive | – |
| CCOc1ncc(F)c(=O)[nH]1 | inactive | – |
| COCCOCC(OC)OC | inactive | – |
| O=C(O)c1ccc(OCCN2CCCCC2)cc1 | inactive | – |
| Oc1ccccc1 | inactive | – |
| O=C(OCCN1CCOCC1)c1cccnc1Nc1cccc(C(F)(F)F)c1 | inactive | – |
| O=C(O)c1ccccc1Nc1cc(Cl)ccc1C(=O)O | inactive | – |
| COc1ccc2cc(C=O)ccc2c1 | inactive | – |
| COc1ccc2c(c1)c(CC(=O)OC/C=C(\C)CC/C=C(\C)CCC=C(C)C)c(C)n2C(=O)c1ccc(Cl)cc1 | inactive | – |
| O=C(O)[C@@H](O)[C@H](O)[C@H](O)[C@@H](O)C(=O)O | inactive | – |
| CNC(=O)c1c(I)c(NC(C)=O)c(I)c(C(=O)O)c1I | inactive | – |
| NCC[C@H](O)C(=O)N[C@@H]1C[C@H](N)[C@@H](O[C@H]2O[C@H](CN)[C@@H](O)[C@H](O)[C@@H]2O)[C@H](O)[C@@H]1O[C@H]1O[C@H](CO)[C@@H](O)[C@H](N)[C@@H]1O | – | -2.07% [at 0.462 µM] |
| O=C1Cc2cc(Cl)ccc2N1 | inactive | – |
| CN(C)CCOC1=Cc2ccccc2Sc2ccc(Cl)cc21 | inactive | – |
| CCCCC(CC)CNC(=O)CC(C)OC(=O)CCC(=O)O (configuration not stated) | inactive | – |
| C[C@@H]1CCC[C@H](C)N1CCCC(O)(c1ccccc1)c1ccccn1 (some centres not stated) | inactive | – |

| Structure (SMILES) | Potency | activity change, negative = cytotoxicity |
| --- | --- | --- |
| O=C1CCCc2c(O)cccc21 | inactive | – |
| C=CCOc1cc(Cl)ccc1C(=O)NCCN(CC)CC | inactive | – |
| Cc1onc(-c2ccccc2)c1C(=O)Cl | inactive | – |
| CCN1CCN(C(=O)N[C@@H](C(=O)N[C@@H]2C(=O)N3[C@@H]2SC(C)(C)[C@H]3C(=O)O)c2ccccc2)C(=O)C1=O | inactive | – |
| Nc1nc2ccccc2n1Cc1ccc(F)cc1 | inactive | – |
| Oc1ccc(CCNCCCCCCNCCc2ccccc2)cc1O | inactive | – |
| CCOC(=O)c1cc(=O)c2c(OCC(COc3cccc4oc(C(=O)OCC)cc(=O)c34)OC(=O)[C@@H](N)CCCCN)cccc2o1 | inactive | – |
| CC(C)C(=O)Nc1cccc(C(F)(F)F)c1 | inactive | – |
| C=C(C)C(=O)OCC(O)CO (configuration not stated) | inactive | – |
| CCCCN(CCN(CCCC)C(=O)N1CCOCC1)C(=O)N1CCOCC1 | inactive | – |
| CC(Oc1c(Cl)cccc1Cl)C1=NCCN1 (configuration not stated) | inactive | – |
| CC(=O)OC/C=C(C)/C=C/C=C(C)/C=C/C1=C(C)CCCC1(C)C | inactive | – |
| CC(C)(C)CC(=O)OCC(=O)[C@@]1(O)CC[C@H]2[C@@H]3CCC4=CC(=O)C=C[C@]4(C)[C@H]3[C@@H](O)C[C@@]21C | inactive | – |
| Cc1ccc(/C=N/n2c(-c3ccccc3)csc2=S)cc1 | inactive | – |
| CO[C@@H]1[C@@H](O[C@@H]2O[C@H](C)[C@@H](O[C@H]3C[C@@](C)(O)[C@@H](O)[C@H](C)O3)[C@H](N(C)C)[C@H]2O)[C@@H](CC=O)C[C@@H](C)[C@@H](O[C@@H]2CC[C@H](N(C)C)[C@@H](C)O2)/C=C/C=C/C[C@@H](C)OC(=O)C[C@H]1OC(C)=O | inactive | – |
| N#CSCC(=O)O | inactive | – |
| Cc1ccc(CCn2c3c(c4cc(Cl)ccc42)CN(C)CC3)cn1 | inactive | – |
| CO/N=C(/C(=O)N[C@@H]1C(=O)N2C(C(=O)OCOC(=O)C(C)(C)C)=C(C)CS[C@H]12)c1csc(N)n1 | inactive | – |
| CC(C)Cc1ccc(C(C)C(=O)OCc2ccccn2)cc1 (configuration not stated) | inactive | – |
